High-throughput results: PubChem, several laboratories
Sampled rows, rich in hits. Any-hit rate of the full collection: about 12%.
WT yeast gro inh: growth inhibition of WT yeast, mitochondrial fusion screen; 190,000 compounds, 2.1% hits; AID 1362; inhibition, % at 10 µM; mitochondrial fusion phenotypic screen, WT strain; in the data active = inhibition above about 58%; tested in S. cerevisiae
Arbovirus anti: blocks arbovirus infection; arbovirus infection cell-based antiviral screen; inhibition, % at 10 µM; 200,000 compounds, 0.37% hits; in the data active = inhibition above about 30%
CHOP inh: CHOP inhibition in unfolded protein response; 220,000 compounds, 3.8% hits; CHO-K1 CHOP-promoter luciferase, tunicamycin-induced, 15-18 h; inhibition, % at 10 µM; AID 2732;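 active = compounds that reduced the stress-induced luciferase reporter signal by more than about 70% of percent inhibition, limit read from the data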;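 note: 0% = tunicamycin plus vehicle and 100% = wells without tunicamycin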
L major viab: Leishmania major promastigote growth inhibition; Leishmania major promastigotes, resazurin fluorescence viability; inhibition, % at 10 µM; 200,000 compounds, 9% hits; AID 1063; in the data active = inhibition above about 50%;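 note: promastigotes grown with compound for 44 hours at 28 °C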
Numbers without * were called inactive; . = no result given.

SMILES	WT yeast gro inh	Arbovirus anti	CHOP inh	L major viab
Cc1nc(C)c(Oc2cccc(C(F)(F)F)c2)c(=O)[nH]1	.	.	-9	.
CCN1CCS/C1=C/C=C/C1=[N+](CC)CCS1	43	13	40	100*
O=C(O)C(Cc1ccccc1)N1C(=O)c2cccc3cccc(c23)C1=O (configuration not stated)	-7	1	16	-6
COc1ccc(Cl)cc1C(=O)Nn1c(C)nc2ccccc2c1=O	7	1	9	-3
Cc1cc(NC(=S)N(Cc2ccc(Cl)cc2)Cc2ccc(C(=O)O)cc2)ccc1Cl	71*	-2	12	-5
CC1(C)NC(=O)N(CC(=O)Nc2nc(-c3ccc(F)cc3)cs2)C1=O	7	-7	4	-17
CCOC(=O)N(C)c1ccc(C(O)(C(F)(F)F)C(F)(F)F)cc1	22	11	65	100*
CCOC(=O)c1ccc(CNCc2ccc(C)cc2)cc1	4	8	18	79*
CC1Cc2ccccc2N1C(=O)CO/N=C/c1ccc(OC(F)F)cc1 (configuration not stated)	22	28	23	-8
CCCn1c(=O)c2[nH]c(-c3ccc(S(=O)(=O)O)cc3)nc2n(CCC)c1=O	.	.	-5	.
CCOc1cc2[nH]c(=S)n(CCCC(=O)NCc3ccco3)c(=O)c2cc1OCC	10	-8	82*	0
O=C(Cc1cccs1)N1CCN(c2nc(-c3ccc(Cl)cc3)cs2)CC1	59*	14	53	-3
COc1ccc(C2CC(=O)N(C)c3ccccc3S2)cc1 (configuration not stated)	17	-10	-31	2
Cc1ccc(-n2cc(C(=O)c3ccc(F)cc3)nn2)cc1Cl	68*	-9	45	-14
Cc1nc2ccccc2n1/N=C/c1ccc([N+](=O)[O-])s1	80*	-32	44	100*
Cc1ccc(Nc2nc(N)nc(CSc3nc4ccccc4s3)n2)cc1	86*	-3	9	23
Cc1cc(C)c(C#N)c(SCC(=O)C(C)(C)C)n1	-1	2	26	77*
COCc1nc2ccccc2n1Cc1cccc(C)c1	17	0	-7	-1
COc1ccc([N+](=O)[O-])cc1NC(=O)CC1SC(=Nc2cccc(C)c2C)N(/N=C/c2cccc(OC)c2OC)C1=O (configuration not stated)	-4	16	-3	22
CCCc1ccc(-c2cc(C(=O)N/N=C/c3ccc([N+](=O)[O-])o3)c3ccccc3n2)cc1	63*	-24	23	100*
O=C(NC1CCCCC1)NC1CC2CCC(C1)N2Cc1nnnn1Cc1ccc2c(c1)OCO2 (configuration not stated)	-11	-4	22	1
O=C(Nc1ccc(F)cc1)N1CCN2C(=O)c3ccccc3C12c1ccccc1 (configuration not stated)	17	-15	49	14
CC(NC(=O)C(Cc1ccccc1)N1C(=O)C2C3CCC(C3)C2C1=O)c1ccccc1 (configuration not stated)	0	0	-2	39
COc1ccc(N=C2S/C(=C\c3ccc(N4CCOCC4)o3)C(=O)N2CCc2c[nH]c3ccccc23)cc1	31	-31	37	100*
Cc1ccc(/C(N)=N/OC(=O)C23CC4CC(CC(C4)C2)C3)cc1	54	-5	51	10
SMILES	WT yeast gro inh	Arbovirus anti	CHOP inh	L major viab
O=C(CNC(=O)c1ccncc1)N/N=C/c1cc(Br)ccc1O	-9	0	-23	98*
O=C(NCCCN1CCOCC1)c1cc2c(s1)CSC2	1	5	-24	80*
Cc1ccc(N(CC(O)CN2CCOCC2)S(=O)(=O)c2ccc3ccccc3c2)cc1 (configuration not stated)	-15	-23	-6	8
CC(C)(C)C1CCc2c(sc(NC(=O)CSc3ncn[nH]3)c2C#N)C1 (configuration not stated)	93*	-37	63	4
CN(C)S(=O)(=O)c1cccc(NC(=O)CSc2nnnn2-c2ccccc2)c1	.	.	21	.
CC(C)Oc1ccc(C(=O)NC2(C(F)(F)F)NC(=O)N(CCCc3ccccc3)C2=O)cc1 (configuration not stated)	65*	-21	67	36
Cc1ccc(OCC(O)Cn2c(=N)n(CCN3CCCCC3)c3ccccc32)cc1 (configuration not stated)	3	-32	-4	100*
CC(=O)N(C)c1ccc(C(O)(C(F)(F)F)C(F)(F)F)cc1	9	12	-7	99*
CC(C)C(=O)NC(c1ccco1)c1c(O)ccc2ccccc12 (configuration not stated)	-4	2	24	29
CC[n+]1c(/C=C2/C=C(C)CC(C)(C)C2)sc2ccc(OC)cc21	17	-5	50	100*
CCCC/C(O)=C1\C(=O)CC(C)(C)CC1=NCCCCCC(=O)O	-6	22	-27	14
O=C(Nc1cccc(NC(=O)c2ccc(-c3cccc(Br)c3)o2)c1)c1ccco1	32	3	14	60*
CC(=O)c1ccc(N2CCN(C(=O)c3ccco3)CC2)c(F)c1	-14	-3	-14	-5
CCOc1ccc(CNC(=O)c2ccco2)cc1	-9	8	-5	-1
COC(=O)C1CCN(S(=O)(=O)c2ccc(OC)cc2)CC1	4	4	25	-1
Cc1ccc(-c2nc3ncccc3o2)cc1NC(=O)c1cc2ccccc2o1	13	-20	70*	3
O=C1CC(=O)N(Cc2ccco2)C(=S)N1	14	19	31	-8
COCC(=O)OCC(=O)Nc1cc(C)c(C)cc1[N+](=O)[O-]	-5	1	26	55*
Nc1ccc(C(=O)OCC(=O)Nc2ccc([N+](=O)[O-])cc2C(F)(F)F)cc1	6	-4	25	2
CCN(C(=O)COC(=O)c1ccc(S(=O)(=O)N2CCCc3ccccc32)cc1)C1CCS(=O)(=O)C1 (configuration not stated)	14	-7	-3	2
O=C(c1ccccc1)c1ccc(OCCCN2CCCC2)cc1	-4	-11	-10	99*
COc1cccc(/C=N/NC(=O)C(=O)N2CCCC2)c1O	-10	-9	43	53*
Cc1ccc(NC(=O)C(NC2CCCC2)c2ccccc2)cc1Cl (configuration not stated)	15	-16	10	39
CCn1c(SCc2ccccc2)nnc1C1CCCCC1	-14	4	15	-4
Cc1cc(NC(=S)N(Cc2cccc(Br)c2)CC2CCC(C(=O)O)CC2)ccc1Cl (configuration not stated)	71*	-9	-14	-1
SMILES	WT yeast gro inh	Arbovirus anti	CHOP inh	L major viab
CCc1ccc(C(=O)CSc2nc3ccccc3c(=O)[nH]2)cc1	27	-1	95*	98*
CCN1C(=O)C2(C(C(=O)c3cc4ccccc4o3)=C(O)C(=O)N2CCCN2CCOCC2)c2ccccc21 (configuration not stated)	.	.	-8	.
O=C(CSc1cccs1)Nc1ccc(Cl)cc1	.	.	-28	.
O=C(Nc1cccc(C(F)(F)F)c1)N1CCN(C(=O)Nc2cccc(C(F)(F)F)c2)CC1	-4	-4	-4	-2
COc1ccc(-n2nc([N+](=O)[O-])c(=NCc3ccco3)n2O)cc1	-13	-11	-12	15
O=C(CSc1nnc(NC(=O)C2CC2)s1)NCc1ccco1	8	6	10	59*
O=C(C[n+]1ccccc1)Nc1nc2ccccc2s1	2	6	-24	-6
CNC(=S)Nc1ccc(C23CC4CC(CC(C4)C2)C3)cc1	68*	-34	6	51*
CSc1ccccc1C(=O)C1CCCN(C(=O)CCc2cccnc2)C1 (configuration not stated)	-8	0	28	-2
